Source: publication PMC7862700, “An all-to-all approach to the identification of sequence-specific readers for epigenetic DNA modifications on cytosine”

How the values were obtained:
Test in all cases: DAPPL (digital affinity profiling via proximity ligation, sequencing); 10 mM Tris-HCl pH 7.5, 50 mM NaCl, 1 mM DTT, 4% glycerol, room temperature, 30 min; GST-TFs on glutathione beads, 16-mer random dsDNA library, 0.1% formaldehyde crosslink after washing; high values mean tight binding
Details in all cases: protein: recombinant; tags: N-terminal GST; dsDNA, one strand shown
[1] = target: T1, FLI1 (Homo sapiens, UniProt Q01543 1-452)
T1 sequence: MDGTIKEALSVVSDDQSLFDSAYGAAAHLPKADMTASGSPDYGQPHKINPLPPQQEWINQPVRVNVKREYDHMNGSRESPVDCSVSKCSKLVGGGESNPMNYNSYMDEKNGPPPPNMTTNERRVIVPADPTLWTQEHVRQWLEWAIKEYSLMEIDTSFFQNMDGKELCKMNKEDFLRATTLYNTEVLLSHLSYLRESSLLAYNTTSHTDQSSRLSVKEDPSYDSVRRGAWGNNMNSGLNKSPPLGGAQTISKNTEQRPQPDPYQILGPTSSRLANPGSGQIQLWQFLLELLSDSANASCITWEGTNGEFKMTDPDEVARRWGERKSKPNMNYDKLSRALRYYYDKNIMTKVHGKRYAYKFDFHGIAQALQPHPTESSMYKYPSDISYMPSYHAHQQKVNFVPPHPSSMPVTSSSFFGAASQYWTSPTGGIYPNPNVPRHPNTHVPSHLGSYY
Summary of the method: (§1)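 Human transcription factors carrying a GST fusion were produced in yeast, bound to glutathione beads, tagged with DNA barcodes and pooled together with a tag-only sample. Each pool was held with 200 nmole of a random double-stranded 16-mer DNA library in Tris/NaCl/DTT/glycerol buffer for 30 min at room temperature, then washed, crosslinked in 0.1% formaldehyde, proximity-ligated with BsaI/T4 ligase (1 h, 37 °C), PCR-amplified and sequenced on an Illumina NextSeq500. Binding signal is the read frequency of each hexamer for a given factor divided by its frequency in the tag-only sample.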

[2] = target: T2, ERG (Homo sapiens, UniProt P11308 1-479)
T2 sequence: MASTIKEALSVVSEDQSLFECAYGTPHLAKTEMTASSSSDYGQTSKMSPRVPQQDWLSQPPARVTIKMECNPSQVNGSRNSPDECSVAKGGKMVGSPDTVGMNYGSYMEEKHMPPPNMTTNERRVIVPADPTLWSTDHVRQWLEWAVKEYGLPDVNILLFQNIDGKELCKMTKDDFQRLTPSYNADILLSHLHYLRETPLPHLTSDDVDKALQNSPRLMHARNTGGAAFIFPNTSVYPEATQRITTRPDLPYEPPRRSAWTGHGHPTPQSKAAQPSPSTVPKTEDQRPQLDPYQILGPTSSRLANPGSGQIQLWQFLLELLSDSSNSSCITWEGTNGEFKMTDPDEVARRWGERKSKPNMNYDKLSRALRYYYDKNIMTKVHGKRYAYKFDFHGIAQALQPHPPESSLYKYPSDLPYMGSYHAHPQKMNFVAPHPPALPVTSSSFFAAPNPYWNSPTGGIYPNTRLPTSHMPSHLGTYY
Summary of the method: as §1

[3] = target: T3, EHF (Homo sapiens, UniProt Q9NZC4 1-300)
T3 sequence: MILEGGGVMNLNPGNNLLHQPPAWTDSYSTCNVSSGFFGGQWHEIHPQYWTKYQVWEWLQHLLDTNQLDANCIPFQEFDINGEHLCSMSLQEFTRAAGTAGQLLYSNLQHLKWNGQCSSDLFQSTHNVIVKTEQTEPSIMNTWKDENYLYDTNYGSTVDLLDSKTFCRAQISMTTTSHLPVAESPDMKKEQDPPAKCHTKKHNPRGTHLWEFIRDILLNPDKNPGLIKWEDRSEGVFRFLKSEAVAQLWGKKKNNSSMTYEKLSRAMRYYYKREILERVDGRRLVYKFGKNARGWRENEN
Summary of the method: as §1

[4] = target: SPI1 (Homo sapiens, UniProt P17947 1-270)
Summary of the method: as §1

[5] = target: SPIB (Homo sapiens, UniProt Q01892 1-262)
Chain of SPIB (Q01892 whole entry): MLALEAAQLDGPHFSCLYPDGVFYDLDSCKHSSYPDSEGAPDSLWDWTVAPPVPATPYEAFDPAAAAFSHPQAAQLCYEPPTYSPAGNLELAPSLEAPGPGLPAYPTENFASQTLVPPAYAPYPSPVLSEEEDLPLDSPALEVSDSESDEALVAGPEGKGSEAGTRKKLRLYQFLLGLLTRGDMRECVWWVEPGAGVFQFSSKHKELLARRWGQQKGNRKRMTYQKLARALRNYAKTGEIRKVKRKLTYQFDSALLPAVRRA
Summary of the method: as §1

[6] = target: T4, ELK3 (Homo sapiens, UniProt P41970 1-407)
T4 sequence: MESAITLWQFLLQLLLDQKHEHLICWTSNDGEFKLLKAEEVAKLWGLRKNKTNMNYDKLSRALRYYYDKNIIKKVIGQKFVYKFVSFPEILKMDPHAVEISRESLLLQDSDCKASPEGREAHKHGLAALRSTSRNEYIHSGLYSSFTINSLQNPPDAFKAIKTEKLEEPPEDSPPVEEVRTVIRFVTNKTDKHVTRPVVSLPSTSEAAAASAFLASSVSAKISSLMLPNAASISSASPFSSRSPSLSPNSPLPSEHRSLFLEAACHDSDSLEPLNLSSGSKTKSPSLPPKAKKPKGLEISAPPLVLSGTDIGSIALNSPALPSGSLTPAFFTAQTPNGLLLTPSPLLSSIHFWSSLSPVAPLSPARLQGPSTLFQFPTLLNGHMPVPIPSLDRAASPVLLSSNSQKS
Summary of the method: as §1

[7] = target: ETV5 (Homo sapiens, UniProt P41161 1-510)
Chain of ETV5 (P41161 whole entry): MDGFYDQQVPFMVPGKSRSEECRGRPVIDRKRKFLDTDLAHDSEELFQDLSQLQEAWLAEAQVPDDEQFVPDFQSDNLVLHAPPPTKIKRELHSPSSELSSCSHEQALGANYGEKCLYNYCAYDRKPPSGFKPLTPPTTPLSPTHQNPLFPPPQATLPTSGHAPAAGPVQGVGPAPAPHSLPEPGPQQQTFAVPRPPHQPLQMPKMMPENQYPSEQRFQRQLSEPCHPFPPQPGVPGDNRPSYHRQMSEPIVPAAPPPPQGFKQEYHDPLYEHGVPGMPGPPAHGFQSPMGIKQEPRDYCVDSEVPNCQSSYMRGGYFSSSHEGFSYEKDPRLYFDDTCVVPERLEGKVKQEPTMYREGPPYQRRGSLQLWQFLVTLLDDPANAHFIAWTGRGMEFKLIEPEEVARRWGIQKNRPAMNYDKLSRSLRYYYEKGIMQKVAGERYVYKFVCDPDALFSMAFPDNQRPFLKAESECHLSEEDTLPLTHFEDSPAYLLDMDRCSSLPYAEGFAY
Summary of the method: as §1

[8] = target: T5, SPIC (Homo sapiens, UniProt Q8N5J4 1-248)
T5 sequence: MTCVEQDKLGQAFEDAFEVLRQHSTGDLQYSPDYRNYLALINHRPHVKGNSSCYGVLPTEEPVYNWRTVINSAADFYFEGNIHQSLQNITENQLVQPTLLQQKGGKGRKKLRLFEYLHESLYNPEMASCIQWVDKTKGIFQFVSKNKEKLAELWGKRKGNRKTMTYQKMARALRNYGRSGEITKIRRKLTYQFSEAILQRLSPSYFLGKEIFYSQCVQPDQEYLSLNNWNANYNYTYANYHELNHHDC
Summary of the method: as §1

[9] = target: T6, ERF (Homo sapiens, UniProt P50548 1-548)
T6 sequence: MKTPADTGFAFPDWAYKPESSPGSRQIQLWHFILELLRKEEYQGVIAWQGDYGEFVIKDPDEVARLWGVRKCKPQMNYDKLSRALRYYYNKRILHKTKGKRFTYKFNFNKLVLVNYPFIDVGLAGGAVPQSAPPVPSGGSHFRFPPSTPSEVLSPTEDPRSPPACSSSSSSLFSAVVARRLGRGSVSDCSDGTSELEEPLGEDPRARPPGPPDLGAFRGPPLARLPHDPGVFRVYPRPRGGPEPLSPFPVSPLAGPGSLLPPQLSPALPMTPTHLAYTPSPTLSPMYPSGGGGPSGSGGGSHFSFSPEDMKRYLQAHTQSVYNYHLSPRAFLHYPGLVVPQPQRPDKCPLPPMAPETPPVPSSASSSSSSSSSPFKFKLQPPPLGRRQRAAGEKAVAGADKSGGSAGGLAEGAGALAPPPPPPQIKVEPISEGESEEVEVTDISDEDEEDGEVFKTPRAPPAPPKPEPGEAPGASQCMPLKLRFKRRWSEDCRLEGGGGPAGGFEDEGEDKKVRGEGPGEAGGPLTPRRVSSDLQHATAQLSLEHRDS
Summary of the method: as §1

[10] = target: T7, ETV3 (Homo sapiens, UniProt P41162-2 1-143)
T7 sequence: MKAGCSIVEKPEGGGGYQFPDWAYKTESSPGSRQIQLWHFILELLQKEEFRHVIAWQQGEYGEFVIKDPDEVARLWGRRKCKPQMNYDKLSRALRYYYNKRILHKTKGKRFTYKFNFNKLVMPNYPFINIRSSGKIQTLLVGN
Summary of the method: as §1

[11] = target: ETV6 (Homo sapiens, UniProt P41212 1-452)
Chain of ETV6 (P41212 whole entry): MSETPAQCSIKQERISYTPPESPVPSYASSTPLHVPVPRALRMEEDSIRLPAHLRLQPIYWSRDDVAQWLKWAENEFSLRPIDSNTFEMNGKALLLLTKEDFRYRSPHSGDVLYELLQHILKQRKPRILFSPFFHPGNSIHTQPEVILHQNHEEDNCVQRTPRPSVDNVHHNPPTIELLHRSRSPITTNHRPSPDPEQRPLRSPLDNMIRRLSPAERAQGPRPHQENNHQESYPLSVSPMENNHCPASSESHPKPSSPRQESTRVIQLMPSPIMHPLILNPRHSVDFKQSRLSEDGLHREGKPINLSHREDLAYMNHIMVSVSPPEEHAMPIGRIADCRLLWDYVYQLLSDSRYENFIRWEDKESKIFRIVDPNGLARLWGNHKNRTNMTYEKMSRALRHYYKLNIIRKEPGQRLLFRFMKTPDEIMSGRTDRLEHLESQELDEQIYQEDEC
Summary of the method: as §1

## AGTAAC
[1]
  binding signal: 1.02 fold enrichment (6-mer frequency, TF over GST control)
[2]
  binding signal: 1.02 fold enrichment (6-mer frequency, TF over GST control)
[3]
  binding signal: 1 fold enrichment (6-mer frequency, TF over GST control)
[4]
  binding signal: 1.07 fold enrichment (6-mer frequency, TF over GST control)
[5]
  binding signal: 1 fold enrichment (6-mer frequency, TF over GST control)
[6]
  binding signal: 1.01 fold enrichment (6-mer frequency, TF over GST control)
[7]
  binding signal: 1.03 fold enrichment (6-mer frequency, TF over GST control)
[8]
  binding signal: 1.07 fold enrichment (6-mer frequency, TF over GST control)
[9]
  binding signal: 1.01 fold enrichment (6-mer frequency, TF over GST control)
[10]
  binding signal: 1.09 fold enrichment (6-mer frequency, TF over GST control)
[11]
  binding signal: 1.09 fold enrichment (6-mer frequency, TF over GST control)
